Records with an inconclusive call do not appear. The source made the active and inactive calls. How the source made its calls, unless noted: active means hit-call score of the fitted dose curve at least 0.9, where 1 is the maximum; inactive means score below 0.9.

The first assay can be described thus: CCTE_Shafer_MEA_acute_spike_number: CCTE's Neural Acute Assay for Total Number of Spikes, Shafer Lab (AID 2284008).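 On AC50: curve fitted for decrease in spike count so AC50 reflects inhibitors.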 In a few lines: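 Rat cortical cultures, DIV 13/15, 37 C. 40 min baseline rec, cpd 0.03-40 uM, 40 min post-dose rec. Band-pass 300-5000 Hz, spike threshold 8x rms; % change in spike count per well, DMSO neg ctrl, loss-of-signal fit.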
For the compound `CC(CN=Cc1ccccc1O)N=Cc1ccccc1O` (configuration not stated), the call was inactive.

On to `CCOC(=O)C(C#N)=C(c1ccccc1)c1ccccc1`, for which the call was inactive.

With `COCCc1ccc(OCC(O)CNC(C)C)cc1` (configuration not stated), the outcome was inactive.

Take `O=C(Nc1ccc2c(O)c(N=Nc3ccc(N=Nc4ccc(S(=O)(=O)O)cc4)cc3)c(S(=O)(=O)O)cc2c1)c1ccccc1`: the call was inactive.

For the compound `CC1(C)CCC[C@]2(C)[C@H]3CCO[C@]3(C)CC[C@@H]12`, the compound was classed as inactive.

With `CCCCCCC(CO)CCCC` (configuration not stated), the AC50 (usually the concentration at which the activity in the assay is half-maximal) is 5360 nM (active).

Consider `C=CC(C)(O)CCC=C(C)C` (configuration not stated), for which the call was inactive.

Regarding `Oc1c(Cl)cc(Cl)c(Cl)c1Cc1c(O)c(Cl)cc(Cl)c1Cl`, the AC50 is 266 nM (active).

With `CN(C)C(=S)SC(=S)N(C)C`, the compound was classed as inactive.

Consider `O=CN1CCOCC1`, for which the outcome was inactive.

A short description of another assay: CCTE_Shafer_MEA_acute_firing_rate_mean: CCTE's Neural Acute Assay for Mean Firing Rate, Shafer Lab (AID 2284009).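 Further: analyzed for loss of signal so actives lower firing rate relative to DMSO.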 In a few lines:
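Rat cortical neuron cultures matured to DIV 13 or 15, equilibrated 20 min at 37 C, then recorded 40 min for baseline. Compound (0.03-40 uM) added and a further 40 min recorded; percent change in mean firing rate calculated per well.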
For `CC(CN=Cc1ccccc1O)N=Cc1ccccc1O` (configuration not stated), the call was inactive.

On to `CCOC(=O)C(C#N)=C(c1ccccc1)c1ccccc1`, for which the outcome was inactive.

Regarding `COCCc1ccc(OCC(O)CNC(C)C)cc1` (configuration not stated), the compound was classed as inactive.

As to `O=C(Nc1ccc2c(O)c(N=Nc3ccc(N=Nc4ccc(S(=O)(=O)O)cc4)cc3)c(S(=O)(=O)O)cc2c1)c1ccccc1`, the call was inactive.

Consider `CC1(C)CCC[C@]2(C)[C@H]3CCO[C@]3(C)CC[C@@H]12`, for which the call was inactive.

In the case of `CCCCCCC(CO)CCCC` (configuration not stated), the AC50 was 5360 nM (active).

For `C=CC(C)(O)CCC=C(C)C` (configuration not stated), the outcome was inactive.

As to `Oc1c(Cl)cc(Cl)c(Cl)c1Cc1c(O)c(Cl)cc(Cl)c1Cl`, the AC50 is 266 nM (active).

On to `CN(C)C(=S)SC(=S)N(C)C`, for which the result was inactive.

Consider `O=CN1CCOCC1`, for which the result was inactive.

A short description of another assay: CCTE_Harrill_HTTr_Viability_MCF7: CCTE's 6-hour Cell Viability Assessment for the High-Throughput Transcriptomics (HTTr) Platform, in MCF-7 cells cultured in DMEM + 10% fetal bovine serum, Harrill Lab (AID 2284010). An outline of the steps: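 Propidium iodide exclusion, imaged by high-content analysis, gauged viability after a six-hour exposure across eight concentrations. Cells were MCF-7 grown in DMEM with 10% fetal bovine serum; fits run in both directions against DMSO.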
Consider `CC(CN=Cc1ccccc1O)N=Cc1ccccc1O` (configuration not stated), for which the result was inactive.

With `CC(=O)C1(C)CC2=C(CCCC2(C)C)CC1C` (configuration not stated), the result was inactive.

Take `COCCc1ccc(OCC(O)CNC(C)C)cc1` (configuration not stated): the outcome was inactive.

Regarding `CC(C)CCCCCCCCCCCCCCC(=O)O`, the outcome was inactive.

As to `CC(=O)Nc1ccc(C(=O)CCl)cc1`, the result was inactive.

As for `CC(C=O)Cc1ccc(C(C)(C)C)cc1` (configuration not stated), the outcome was inactive.

For `Cc1cc(C)nc(NS(=O)(=O)c2ccc(N)cc2)n1`, the result was inactive.

For the compound `CCc1cc(Cc2cc(CC)cc(C(C)(C)C)c2O)c(O)c(C(C)(C)C)c1`, the outcome was inactive.

Consider `C=CC(C)(O)CCC=C(C)C` (configuration not stated), for which the outcome was inactive.

For `Oc1c(Cl)cc(Cl)c(Cl)c1Cc1c(O)c(Cl)cc(Cl)c1Cl`, the result was inactive.

For the compound `N[C@@H](Cc1cc(I)c(Oc2cc(I)c(O)c(I)c2)c(I)c1)C(=O)O`, the result was inactive.

As for `C[C@H](CCC(=O)NCC(=O)O)[C@H]1CC[C@H]2[C@@H]3[C@H](O)C[C@@H]4C[C@H](O)CC[C@]4(C)[C@H]3C[C@H](O)[C@]12C`, the result was inactive.

On to `CC1CCC(C(C)C)C(O)C1` (configuration not stated), for which the outcome was inactive.

Regarding `C[C@H]1O[C@@H](O[C@H]2[C@@H](O)C[C@H](O[C@H]3[C@@H](O)C[C@H](O[C@H]4CC[C@@]5(C)[C@H](CC[C@@H]6[C@@H]5C[C@@H](O)[C@]5(C)[C@@H](C7=CC(=O)OC7)CC[C@]65O)C4)O[C@@H]3C)O[C@@H]2C)C[C@H](O)[C@@H]1O`, the result was inactive.

As for `C=C1CC[C@H](O)C/C1=C/C=C1\CCC[C@]2(C)[C@@H]([C@H](C)/C=C/[C@H](C)C(C)C)CC[C@@H]12`, the result was inactive.

As for `CCOC(=O)[C@@H](C)Oc1ccc(Oc2nc3ccc(Cl)cc3o2)cc1`, the outcome was inactive.

Take `OCc1cccc(Oc2ccccc2)c1`: the outcome was inactive.

Another assay is described as follows: CCTE_Harrill_HTTr_Apoptosis_MCF7: CCTE's 6-hour Apoptosis Assessment for the High-Throughput Transcriptomics (HTTr) Platform, in MCF-7 cells cultured in DMEM + 10% fetal bovine serum, Harrill Lab (AID 2284011). In a few lines: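 Read-out: CellEvent Caspase 3/7 Green signal by high content imaging, gain-of-signal indicating apoptosis. MCF-7 cells, DMEM + 10% FBS, eight-point dilution series, 6 h exposure. Curves fitted bidirectionally relative to DMSO negative control.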
Regarding `CC(=O)C1(C)CC2=C(CCCC2(C)C)CC1C` (configuration not stated), the outcome was inactive.

Take `COCCc1ccc(OCC(O)CNC(C)C)cc1` (configuration not stated): the result was inactive.

Regarding `CC(C=O)Cc1ccc(C(C)(C)C)cc1` (configuration not stated), the outcome was inactive.

Turning to `Cc1cc(C)nc(NS(=O)(=O)c2ccc(N)cc2)n1`, the outcome was inactive.

In the case of `CCc1cc(Cc2cc(CC)cc(C(C)(C)C)c2O)c(O)c(C(C)(C)C)c1`, the outcome was inactive.

As to `C=CC(C)(O)CCC=C(C)C` (configuration not stated), the result was inactive.

With `Oc1c(Cl)cc(Cl)c(Cl)c1Cc1c(O)c(Cl)cc(Cl)c1Cl`, the outcome was inactive.

With `N[C@@H](Cc1cc(I)c(Oc2cc(I)c(O)c(I)c2)c(I)c1)C(=O)O`, the outcome was inactive.

As for `C[C@H](CCC(=O)NCC(=O)O)[C@H]1CC[C@H]2[C@@H]3[C@H](O)C[C@@H]4C[C@H](O)CC[C@]4(C)[C@H]3C[C@H](O)[C@]12C`, the outcome was inactive.

Take `C[C@H]1O[C@@H](O[C@H]2[C@@H](O)C[C@H](O[C@H]3[C@@H](O)C[C@H](O[C@H]4CC[C@@]5(C)[C@H](CC[C@@H]6[C@@H]5C[C@@H](O)[C@]5(C)[C@@H](C7=CC(=O)OC7)CC[C@]65O)C4)O[C@@H]3C)O[C@@H]2C)C[C@H](O)[C@@H]1O`: the result was inactive.

Regarding `CCOC(=O)[C@@H](C)Oc1ccc(Oc2nc3ccc(Cl)cc3o2)cc1`, the result was inactive.

Consider `OCc1cccc(Oc2ccccc2)c1`, for which the outcome was inactive.

A further assay can be described thus: CCTE_Harrill_HTTr_CellCount_MCF7: CCTE's Cell Proliferation Assessment for the High-Throughput Transcriptomics (HTTr) Platform, Harrill Lab (AID 2284012; active means hit-call score of the fitted dose curve at least 0.9, where 1 is the maximum;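 further: cells exposed to compound for six hours; intended direction is loss of nuclei count meaning fewer cells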). In a few lines: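 Cell count from high-content imaging of Hoechst-labeled nuclei serves as viability/growth readout. Chemicals were applied to MCF-7 cells in eight concentrations for six hours, with fitting in both directions relative to DMSO.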
For the compound `CC(=O)C1(C)CC2=C(CCCC2(C)C)CC1C` (configuration not stated), the result was inactive.

As for `COCCc1ccc(OCC(O)CNC(C)C)cc1` (configuration not stated), the compound was classed as inactive.

Turning to `CC(C)CCCCCCCCCCCCCCC(=O)O`, the outcome was inactive.

With `CC(C=O)Cc1ccc(C(C)(C)C)cc1` (configuration not stated), the compound was called inactive.

In the case of `C[C@H]1O[C@@H](O[C@H]2[C@@H](O)C[C@H](O[C@H]3[C@@H](O)C[C@H](O[C@H]4CC[C@@]5(C)[C@H](CC[C@@H]6[C@@H]5C[C@@H](O)[C@]5(C)[C@@H](C7=CC(=O)OC7)CC[C@]65O)C4)O[C@@H]3C)O[C@@H]2C)C[C@H](O)[C@@H]1O`, the call was inactive.

For `C=C1CC[C@H](O)C/C1=C/C=C1\CCC[C@]2(C)[C@@H]([C@H](C)/C=C/[C@H](C)C(C)C)CC[C@@H]12`, the compound was classed as inactive.

With `CCOC(=O)[C@@H](C)Oc1ccc(Oc2nc3ccc(Cl)cc3o2)cc1`, the compound was classed as inactive.

Consider `OCc1cccc(Oc2ccccc2)c1`, for which the compound was classed as inactive.
